An excerpt weighted towards active compounds, which were near 2.8% of everything screened.
POLI inh: DNA polymerase iota (human) inhibition | Q9UNA4 | actives 1% (n = 390,000) | Pol iota fluorescent replication assay, 10 min | Potency, µM (series often up to 115 µM), without a hit: at the highest dose activity, negative = inhibition, most hits filed as inhibitors; note: potency is the fitted concentration of half-maximal effect
Target sequence (Q9UNA4 whole entry, looked up): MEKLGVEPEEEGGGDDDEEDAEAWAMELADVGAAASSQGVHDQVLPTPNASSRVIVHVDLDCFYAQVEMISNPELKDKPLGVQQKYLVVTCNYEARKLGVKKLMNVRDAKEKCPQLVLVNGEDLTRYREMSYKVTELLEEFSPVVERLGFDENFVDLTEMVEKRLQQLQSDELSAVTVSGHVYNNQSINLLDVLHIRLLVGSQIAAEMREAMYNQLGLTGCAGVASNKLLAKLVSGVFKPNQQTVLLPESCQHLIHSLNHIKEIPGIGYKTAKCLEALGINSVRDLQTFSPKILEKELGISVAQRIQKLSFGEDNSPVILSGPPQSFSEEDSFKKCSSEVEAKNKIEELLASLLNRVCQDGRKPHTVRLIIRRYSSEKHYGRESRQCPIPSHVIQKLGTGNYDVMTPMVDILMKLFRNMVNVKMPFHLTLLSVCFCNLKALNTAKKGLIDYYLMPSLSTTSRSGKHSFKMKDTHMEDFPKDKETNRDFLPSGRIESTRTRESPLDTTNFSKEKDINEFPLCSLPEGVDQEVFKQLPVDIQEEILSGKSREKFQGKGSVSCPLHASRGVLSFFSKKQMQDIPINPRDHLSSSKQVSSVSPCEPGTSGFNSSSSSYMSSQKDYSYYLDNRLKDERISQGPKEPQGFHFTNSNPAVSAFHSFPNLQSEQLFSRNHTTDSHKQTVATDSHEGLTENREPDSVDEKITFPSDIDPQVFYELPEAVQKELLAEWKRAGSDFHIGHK
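Fluorescent replication assay read twice, at 0 min and 10 min after adding 50 nM (final) substrate. Enzyme (10 nM) and compounds were first incubated 15 min at room temperature; enzyme-free buffer wells were negative controls.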
Pol beta inh: blocks human DNA polymerase beta activity. actives 1.3% (n = 340,000). P06746. Pol beta primer extension/strand displacement, fluorescence kinetic. Potency, µM (doses to about 114 µM), for inactives: at the top dose activity change, negative = inhibition, usual class: inhibitors. AID 485314; note: potency is the fitted concentration of half-maximal effect; % is set by controls: 0 for no effect and ±100 for the full control effect
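Curves were derived by four-parameter Hill fits of normalized qHTS data. The kinetic fluorescent primer-extension read was taken at 0 and 10 min after 50 nM substrate, following a 15 min room-temperature preincubation of 10 nM enzyme with compounds.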
Pol kappa inh-1: inhibitors of human DNA polymerase kappa | Q9UBT6 | purified Pol kappa, fluorescent DNA synthesis assay, 10 min | Potency, µM (series often up to 107 µM), for inactives: at the highest dose activity, negative = inhibition, most hits filed as inhibitors | actives 0.53% (n = 400,000) | AID 588579; note: potency is the fitted concentration of half-maximal effect; % is set by controls: 0 for no effect and ±100 for the full control effect
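Enzyme at 10 nM met test compounds for 15 min at room temperature. Substrate addition (50 nM final) began the reaction, which was monitored by fluorescence at 0 and 10 min.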
PI5P4K alpha inh: PI5P4K alpha (human) kinase inhibition. P48426. PI5P4Kalpha enzyme, ADP-Glo luminescence, 60 min; hits give low values. max response, %. actives 1.2% (n = 330,000). AID 652105; active = max response of -50% or lower; inconclusive = between -30% and -50%; inactive = -30% or higher; note: value at the top dose of about 77 µM; % is set by controls: 0 for no effect and ±100 for the full control effect
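Controls without substrate or without enzyme flank wells where PI5P4Kalpha converts substrate using 5 microM ATP (final). Incubation lasts 60 minutes at room temperature; ADP formed is read by ADP-Glo luminescence.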
WRN helicase inh: WRN helicase (human) inhibition; Q14191; WRN helicase unwinding, fluorescent forked duplex, kinetic; Potency, µM (top dose mostly 114 µM), for the others: at the top dose activity change, negative = inhibition, usual class: inhibitors; actives 0.46% (n = 360,000); AID 651768; note: potency is the fitted concentration of half-maximal effect; % is set by controls: 0 for no effect and ±100 for the full control effect; nearly all actives have a fitted effect of over 55% in size
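Screening of the MLSMR collection measured strand separation of a quenched forked DNA duplex (100 nM) by 20 nM WRN with 2 mM ATP, all final. Compounds were preincubated with enzyme 15 min at room temperature.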
Pol eta inh-1: inhibitors of human DNA polymerase eta; Potency, µM (titrated, usually from 114 µM), for inactives: at the top dose activity change, negative = inhibition, most hits filed as inhibitors; Q9Y253; actives 1.2% (n = 390,000); recombinant Pol eta, fluorescent DNA replication assay; AID 588591; note: potency is the fitted concentration of half-maximal effect; % is set by controls: 0 for no effect and ±100 for the full control effect
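Pol eta at 10 nM preincubated with compounds 15 min at room temperature; reaction started with fluorescent substrate (50 nM final) and read kinetically at 0 and 10 min.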
PGK validate: TbPGK inhibition, hit validation | actives 79% (n = 500) | Potency, µM (doses to about 57.5 µM), for the others: at the highest dose activity change, negative = inhibition, most hits filed as inhibitors | TbPGK coupled GAPDH assay, Kinase-Glo luminescence | shares compounds with Pol kappa inh-1; note: potency is the fitted concentration of half-maximal effect; % is set by controls: 0 for no effect and ±100 for the full control effect; nearly all actives have a fitted effect of over 65% in size
POLI cherry-pick: Human Pol iota inhibitor confirmatory assay. shares compounds with Pol kappa inh-1. Pol iota primer extension, TAMRA/BHQ fluorescence. Potency, µM, actives largely listed as inhibitors. actives 77% (n = 1,500); note: potency is the fitted concentration of half-maximal effect
Pol kappa inh-2: Pol kappa (human) inhibition, cherry-pick confirmation | shares compounds with Pol eta inh-1 | purified Pol-kappa, fluorescent strand-displacement substrate | Potency, µM, most hits filed as inhibitors | actives 76% (n = 920) | AID 720501; note: potency is the fitted concentration of half-maximal effect
Pol eta inh-2: Pol eta (human) inhibition, cherry-pick confirmation; actives 64% (n = 2,600); shares compounds with Pol eta inh-1; Pol eta primer extension, TAMRA/BHQ fluorescence, 10 min; Potency, µM, usual class: inhibitors; AID 720502; note: potency is the fitted concentration of half-maximal effect
Active calls of the source: *; i = inactive; ? = inconclusive; . = not tested or not shown; [ ] = remark or other dose. Unless noted, calls come from the whole dose curve; as a rule, active = well fitted curve in the direction sought with a large enough effect; inconclusive = small, poorly fitted or top-dose-only effect, or another doubt; inactive = no such curve, though single readings can be large; an effect the other way counts as inactive or inconclusive.

SMILES | POLI inh | Pol beta inh | Pol kappa inh-1 | PI5P4K alpha inh | WRN helicase inh | Pol eta inh-1 | POLI cherry-pick | Pol eta inh-2 | others
Cc1cc(/C=N/Nc2ccc([N+](=O)[O-])cn2)c(C)n1-c1ccc(C(=O)O)cc1 | 18µM* | ? | 79µM* | -84* | 50µM* | 18µM* | ? | 67*
CC(/C=C/c1ccc(N(C)C)cc1)=N\N=C(/N)SC1CC(=O)N(c2ccc(C(=O)O)cc2)C1=O (stereo not given) | 15% | 4% | -14% | -23 | -20% | 45µM* | 67* | ? | Pol kappa inh-2=42*
O=C(CN1C(=O)c2ccccc2S1(=O)=O)NCCSCc1ccccc1Cl | 0% | -1% | -14% | -3 | -9% | 1% | . | .
Cc1cccc(N2CCN(C(=O)c3c(C)oc4ncnc(N5CCCCC5)c34)CC2)c1C | -24% | 3% | -5% | . | . | -11% | . | .
C#CCCCCCCCCCCCc1ccco1 | . | . | -7%[60.1 µM] | . | . | . | . | .
O=C(O)c1cccc(NC(=S)N/N=C/c2ccccc2OCc2cccc(Br)c2)c1 | ? | -19% | -11% | ? | ? | 20µM* | ? | 48*
Cc1ccc(/C=C/C(=O)NCc2ccccn2)o1 | 16µM* | 18µM* | 45µM* | -64* | 50µM* | 3.2µM* | 19* | 27* | Pol kappa inh-2=15*
Cc1cc(C)n(-c2nc(N(c3ccccc3)c3ccccc3)nc(-n3nc(C)cc3C)n2)n1 | 7% | -8% | 3% | . | -11% | -14% | . | .
Cc1cc(C=O)c(C)n1-c1cc(C(=O)O)cc(C(=O)O)c1 | 25µM* | 7.9µM* | 50µM* | -13 | -26% | 4µM* | 17* | 5.4* | PGK validate=?
Nc1nc(-c2ccco2)c(-c2ccco2)s1 | ? | ? | -13% | ? | -34% | ? | . | .
Cc1ccc(C(=O)CSC2=C(C#N)C(c3ccco3)CC(=O)N2)c(C)c1 (stereo not given) | 18µM* | 32µM* | ? | . | ? | 79µM* | . | ?
CCOC(=O)/C=C1\NC(=O)CS1 | -5% | -3% | 10% | -1 | 4% | -1% | . | .
CN1C(=O)/C(=C/c2ccc(C(=O)Nc3ccc(O)cc3C(=O)O)cc2)SC1=S | ? | ? | -9% | ? | -2% | 22µM* | 75* | 43*
CN1\C(=C/C=C/C=C/C=[N+](C)C)C(C)(C)c2ccccc21 | 18µM* | 16µM* | 50µM* | ? | 4.2µM* | 40µM* | 38* | 34* | Pol kappa inh-2=38*
Cc1ccccc1Cn1cc(CCC(=O)NC(C)c2ccccc2)c2ccccc21 (stereo not given) | 25% | -20% | -14% | . | . | -19% | . | .
O=C(O)c1cc(-c2ccc(/C=C3/SC(=S)N(Cc4ccccc4)C3=O)o2)ccc1Cl | 13µM* | 16µM* | 79µM* | ? | ? | 10µM* | 75* | 27*
Cn1c(O)c(C2=c3ccccc3=NC2=O)[nH]c1=S | 4% | -2% | -5% | -15 | -11% | -16% | . | .
COCCNC(=O)c1c(NC(=O)c2cc(=O)c3cc(Cl)ccc3o2)sc2c1CCCC2 | -1% | -3% | -23% | . | . | -19% | . | .
CCc1ccccc1NC(=O)c1ccc(=O)n(Cc2ccc(F)cc2)c1 | 3% | -2% | -3%[60.1 µM] | . | . | -22% | . | .
CN(CCO)c1nc(N)c2c(N)nc3c(c2c1C#N)CC(=O)N3Cc1cccs1 | 71% | 90% | -7% | -27 | -13% | ? | . | .
C=C1C=C(C(F)F)n2ncc(C(=O)NCc3ccc(OC)c(OC)c3)c2N1 | 16% | . | 0% | . | . | . | . | .
COc1ccc(NC(=O)Cc2ccc(Cl)c(Cl)c2)cn1 | -10% | 8% | -13% | -2 | 5% | -4% | . | .
C=C(C)C(=O)N1CC2(CC(c3cccc(NC(=O)/C=C\C=C/C)c3)=NO2)C[C@H]1C(N)=O (stereo not given in full) | 11µM* | ? | 40µM* | -20 | ? | 13µM* | 13* | 19*
O=C(COc1ccc(/C=N/NC(=O)c2ccccc2O)cc1)Nc1ccccc1 | ? | 18µM* | ? | -14 | -36% | ? | . | . | PGK validate=15µM*;Pol kappa inh-2=47*
O=C(O)C1Nc2c(O)cc(Cl)c([N+](=O)[O-])c2C2C=CCC12 (stereo not given) | ? | 0.25µM* | 1.8µM* | -85* | 5µM* | 1.3µM* | 15* | 4.8* | PGK validate=1.5µM*
SMILES | POLI inh | Pol beta inh | Pol kappa inh-1 | PI5P4K alpha inh | WRN helicase inh | Pol eta inh-1 | POLI cherry-pick | Pol eta inh-2 | others
CCCCn1c(NC(=O)c2ccccc2)c(C#N)c2nc3ccccc3nc21 | ? | 40µM* | ? | . | -35% | ? | 34* | 24*
COc1cc2ccc3c(CCN(C)C)cc(OC)c(OC)c3c2cc1OC | ? | 26% | -20% | -6 | 4% | -27% | . | .
COc1ccc2nc(NC(=O)c3nc(S(=O)(=O)Cc4ccccc4)ncc3Cl)sc2c1 | ? | 5.6µM* | ? | . | . | ? | 30* | 76*
CC(=O)c1cccc(NC(=O)CSc2ccc(-c3ccco3)nn2)c1 | 22µM* | 50µM* | ? | ? | ? | ? | ? | ?
Cc1cccc(N2CCN(C(=O)C3CCN(Cc4nc(-c5ccc(Cl)cc5)oc4C)CC3)CC2)c1C | 15% | -1% | -22%[60.1 µM] | . | . | -6% | . | .
CCN(CC)c1ccc(C(=C2C=CC(=[N+](CC)CC)C=C2)c2ccc(S(=O)(=O)O)cc2S(=O)(=O)[O-])cc1 | ? | . | -13% | -57* | -6%[11.6 µM] | 20µM* | . | . | PGK validate=16µM*
Cc1ccc(Oc2coc3cc(OC(=O)c4cccs4)ccc3c2=O)cc1 | ? | 19% | -19% | . | 20% | -2% | . | .

Assay outcomes as filed in PubChem BioAssay.
